SMILES strings stand for the structures. About 22,000 (6.9%) of roughly 320,000 compounds were called active. Inconclusive results (about 27%) are left out. This is one part of a sample in which actives are shown more often than they occur. A number with no mark means an inactive call. The call rests on the fitted dose curve; in most records, active means well fitted inhibition curve with a large enough effect; inconclusive means small, poorly fitted or top-dose-only effect, or another doubt; inactive means no such curve, though single readings can be large or run the other way.
On the % scale 0 is the no-effect control and ±100 the full control effect; potency means the concentration at half of the fitted maximal effect.

This assay is described as follows: Primary qHTS for delayed death inhibitors of the malarial parasite plastid, 96 hour incubation. The following applies: P. falciparum luciferase reporter growth; series mostly up to 28.7 µM; activity change, negative = inhibition: at the top concentration. The procedure, abridged:
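Two parasite generations (96 h, 37 C, 5% CO2) of compound exposure in infected erythrocytes (0.05% parasitemia, 2% hematocrit). Luciferase-reporter P. falciparum; decreased luminescence indicates inhibited growth, aimed at apicoplast-acting delayed death.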
(In qHTS, concentration-response curves come from the screen itself.)
For `CN1/C(=C\C(=O)c2cccnc2Cl)C(C)(C)c2ccccc21`, the “activity change, negative = inhibition” value is -19.4%.
On the same count and under the same terms, for `Cc1ccc(C(=O)Nc2nc(N)n(-c3ccccc3)n2)cc1` the value was 40.9%.
Regarding `O=C(NCc1ccccc1)C1=C[C@@H](c2ccc(C(F)(F)F)cc2)C[C@@H](OCc2ccc(CO)cc2)O1`, the Potency was 4.65 µM (active).
`COC(=O)c1sc(N2CCN(Cc3ccccc3)CC2)nc1N`: the “activity change, negative = inhibition” value was 28.7%.
`CC1CC1C(=O)OCC(=O)Nc1cccc(F)c1` (stereo not drawn): the “activity change, negative = inhibition” value was -4.3%.
Still for that read-out and setting: for `COc1ccc2[nH]cc(CCN3C(=O)c4ccc(C(=O)O)cc4C3=O)c2c1` the value was 33.5%; for `CS(=O)(=O)C1=NN2C(=N)/C(=C\c3ccc(OCCOc4ccccc4)cc3)C(=O)N=C2S1`, 325%.
`O=C(c1ccncc1)N1CCN(S(=O)(=O)c2cccc([N+](=O)[O-])c2)CC1`: the “activity change, negative = inhibition” value was -3.4%.
Same read-out and setting: for `Cc1cc(C)c(S(=O)(=O)Nc2c(C)n(C)n(-c3ccccc3)c2=O)cc1[N+](=O)[O-]` the value was -2.69%.
For the compound `CC(C)Cc1nc(Cl)c(C#N)c2c1CCC2`, the “activity change, negative = inhibition” value is 36.5%.
As to `CC(C)CCn1c(=O)c2c(nc3n2CCCN3Cc2ccccc2)n(C)c1=O`, the Potency was 6.57 µM (active).
Take `CCOc1ccc(-n2c(SCC(N)=O)nnc2-c2ccco2)cc1`: the Potency was 3.7 µM (active).
Same read-out and setting: for `CCOC(=O)N1CCN(Cc2nc3ccc([N+](=O)[O-])cc3c(=O)n2-c2cccc(OC)c2)CC1` the value was 2.33 µM (active).
In the case of `Cc1cccc(CC(=O)Nc2c3c(nn2-c2cccc(Cl)c2)CS(=O)C3)c1` (stereo not drawn), the “activity change, negative = inhibition” value was 37.9%.
Turning to `CC(C)C[C@H](CO)Nc1nc(N(C)c2cccc(Cl)c2)c2ncn(C(C)C)c2n1`, the Potency is 13.1 µM (active).
As for `O=C(COc1cccc(-n2cnnn2)c1)NCCC1=CCCCC1`, the Potency is 10.4 µM (active).
Take `Cc1nn(-c2ccccc2)c2c1C(c1ccc(F)cc1)C(C#N)=C(N)O2` (stereo not drawn): the “activity change, negative = inhibition” value was 52.7%.
As for `Cc1nc(-c2nnc(SCC(=O)Nc3cc(C(F)(F)F)cc(C(F)(F)F)c3)n2C)cs1`, the “activity change, negative = inhibition” value was 25.6%.
Same read-out and setting: for `COCCOC(=O)c1[nH]c2c(c1C)C(=O)CC(c1ccc(OC)cc1)C2` (stereo not drawn) the value was 10.5%; for `Cc1c(CNCCc2ccccc2)c(C(=O)O)c(C)n1-c1ccccc1`, 0%.
On the same count and under the same terms, for `CC(=O)N1CCN(C(=O)C2(NC(=O)Nc3ccc(C)cc3)CCCCC2)CC1` the value was 363%.
As for `Cn1cc(Cl)c(C(=O)NNC(=S)Nc2cccc(Cl)c2)n1`, the “activity change, negative = inhibition” value was 25.8%.
Still for that read-out and setting: for `O=C(NCCCn1ccnc1)c1ccccc1F` the value was -19.5%; for `Cc1cc(=O)n2nc(N3CCCC3C(=O)NCCCN3CC(C)CC(C)C3)sc2n1` (stereo not drawn), -31.2%.
The same measure, in the same setting: to `CN(CC(=O)Nc1ccc(F)c(F)c1F)C(=O)Cn1cnc2c1c(=O)n(C)c(=O)n2C` belongs -15%; to `COc1cccc(-c2cccc(NC(=O)C3CCN(C4CCC4)CC3)c2)c1`, 30.6%.
`CCCOc1ccc(-c2c(C(=O)N/N=C/c3ccco3)nnn2-c2nonc2N)cc1`: the “activity change, negative = inhibition” value was 23.2%.
Same read-out and setting: for `COc1ccc(S(=O)(=O)NC(C)C(=O)N2CCCCCC2)cc1` (stereo not drawn) the value was -3.52%.

These data come from PubChem BioAssay AID504834 (National Center for Advancing Translational Sciences (NCATS), 2011).
